Screening results (PubChem)
USP2a inhib = qHTS Assay for Inhibitors of Ubiquitin-specific Protease USP2a | Ubiquitin carboxyl-terminal hydrolase 2 (Homo sapiens), O75604 | USP2a enzymatic assay, qHTS inhibition | Potency, µM (doses to about 38.3 µM), for inactives: top-dose activity change, negative = inhibition, hits mostly inhibitors | 60,000 compounds, 0.1% hits; further: potency means the concentration at half of the fitted maximal effect; nearly all actives have a fitted effect of over 60% in size
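USP2 core (20 nM final) was preincubated with compound for 30 min at RT in 20 mM Tris-HCl pH 8.0, 2 mM CaCl2, 2 mM beta-mercaptoethanol; Ub-PLA2 (20 nM) plus NBD C6-HPC (20 uM) then added, fluorescence read after 2.5 h.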
UbGFP stabilizer = Ubiquitin-GFP Assay; Ubiquitin-GFP reporter cells, proteasome inhibition, GFP fluorescence; response scale: untreated = 0%, 10 µM MG-132 = 100%; Potency, µM (titrated, usually from 45.9 µM), without a hit: at the top dose activation (GFP accumulation), usual class: activators; 67,000 tested, under 10 active; active means well fitted activation curve with a large enough effect, not every such curve was filed as active; inconclusive means small, poorly fitted or top-dose-only effect, or another doubt; inactive means no such curve, though single readings can be large or run the other way; further: potency means the concentration at half of the fitted maximal effect
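U2OS Ub(G76V)-GFP reporter; O/N plating, 0.5% FBS; cpd 46 uM–2.9 nM, 4 h, 37 °C; GFP+ cell count, 488/515 nm; norm. to basal vs 10 uM MG-132; CRC fit.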
Caspase-1 inhib = qHTS Assay for Allosteric/Competitive Inhibitors of Caspase-1; 75,000 compounds, 0.03% hits; AID 900, 2007; P29466; Potency, µM (titrated, usually from 57.5 µM), without a hit: at the top dose activity change, negative = inhibition, actives largely listed as inhibitors; Caspase-1 enzyme, Ac-WEHD-AFC fluorogenic rate;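 further: potency means the concentration at half of the fitted maximal effect; plate controls were vehicle for no effect and no substrate for full effect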
Casp7 inh = qHTS Assay for Allosteric/Competitive Inhibitors of Caspase-7; P55210; recombinant caspase-7, Ac-DEVD-AFC fluorescence rate; Potency, µM (series often up to 57.5 µM), without a hit: at the top dose activity change, negative = inhibition, usual class: inhibitors; 75,000 compounds, 0.02% hits; active means well fitted inhibition curve with a large enough effect in the main read-out, with a control signal flat, not every such curve was filed as active; inconclusive means small, poorly fitted or top-dose-only effect, or a change in a side signal; further: potency means the concentration at half of the fitted maximal effect; % of control where 0% means no effect
HBB splice mod = qHTS Assay for Modulators of Hemoglobin Beta Chain Splicing; HBB splicing reporter cell assay, activation; EGFP reporter with mutant IVS2-654 intron; response scale: normalised to 500 nM splice-correcting PNA; Potency, µM (highest dose often 46.1 µM), inactives show top-dose activation, actives largely listed as activators; 65,000 compounds, 0.06% hits; further: potency means the concentration at half of the fitted maximal effect; 0% is about no effect
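Compounds were applied for 2 days to HeLa EGFP-654 cells, 500/well in Optimem with 2% FCS. The reporter's EGFP is disrupted by mis-splicing of beta-globin intron IVS2-654. Readout: summed well GFP fluorescence from 488 nm laser scanning; reference was 500 nM antisense […] 654 PNA.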
Epigenetic mod = qHTS Assay for Epigenetic Modulators | mouse C127i GFP locus derepression, cytometry, 30 h | Potency, µM (top dose mostly 46.1 µM), inactives show top-dose GFP derepression (activation) | 68,000 compounds, 0.09% hits | AID 597, 2007; further: % of control where 0% means no effect
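Murine C127i mammary cells carrying a silenced, stably integrated CMV-driven GFP reporter were treated with compound for 30 hours at 37 C. After PBS washes, GFP-positive cells were counted by laser-scanning microplate cytometry.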
Active calls of the source: *; u = inconclusive; x = not tested or not shown; [ ] = another dose, or the depositor's remark. An excerpt weighted towards active compounds, which were near 0.24% of everything screened. Unless noted, the call rests on the fitted dose curve; in most records, active means well fitted curve in the direction sought with a large enough effect; inconclusive means small, poorly fitted or top-dose-only effect, or another doubt; inactive means no such curve, though single readings can be large; an effect the other way counts as inactive or inconclusive.

SMILES	USP2a inhib	UbGFP stabilizer	Caspase-1 inhib	Casp7 inh	HBB splice mod	Epigenetic mod
S=C(S)N1CCCC1	-0.6%	0.0%	-0.3%	-0.1%	2.1%	0.631µM*
Cc1c(C)c2c(c(C)c1O)CC[C@@](C)(C(=O)O)O2	-10.1%[17.1 µM]	12.8%[20.5 µM]	0.8%[25.7 µM]	1.1%[25.7 µM]	0.2%[20.6 µM]	2.2%[20.6 µM]
COc1cccc(/C=N/NC(=O)c2cc(-c3ccc(C)cc3)n[nH]2)c1O	x	x	-2.9%	-9.1%	x	x
CCN(CC)c1ccc2cc(C(=O)Nc3ccccn3)c(=O)oc2c1	x	x	x	x	x	-2.6%[20.6 µM]
N.N.N.N.N.N.N.N.N.N.N.N.N.N.O.O.[Ru].[Ru].[Ru]	u	-1.2%	0.2%	1.1%	-1.2%	-2.2%
CN1CCN(c2ncc3nc(-c4ccc(F)cc4)c(=O)n(C4CC4)c3n2)CC1	10µM*	3.3%	x	u	0.1%	4.9%[9.22 µM]
Cc1ccc(C[C@H](Cc2nc3ccccc3[nH]2)c2nc3ccccc3[nH]2)cc1	x	-1.3%	x	x	x	0.0%[9.22 µM]
O=C(c1ccc(Cl)c(Cl)c1)N(Cc1ccco1)c1ccc(O)cc1	1.2%	-2.3%	-0.4%	12.6µM*	3.1%	3.2%
COc1ccc(CNC(=O)C(C#N)c2nc3ccccc3nc2N2CCCC2)cc1 (centres undefined)	55.7%	u	x	u	12.6µM*	u
COc1ccc(-c2c(=O)n(OCc3ccccn3)c3ccccc3[n+]2[O-])cc1OC	3.5%	-2.2%	-5.4%	-5.5%	-1.1%	-2.7%
Oc1c(CN2CCCCC2)cc(Br)c2cccnc12	16.8%	22.1%	-0.8%	-0.3%	-1.1%	3.16µM*
FC(F)(F)c1ccccc1-c1nc(N2CCNCC2)c2ccccc2n1	-9.0%	-6.2%	3.5%	1.5%	-1.6%	0.7%[9.22 µM]
Cc1c(C)c2c(c(C)c1O)CC[C@@](C)(CCC[C@@H](C)CCC[C@@H](C)CCCC(C)C)O2	7.94µM*	-1.3%[20.5 µM]	-8.4%[25.7 µM]	0.3%[25.7 µM]	2.5%[20.6 µM]	0.6%[20.6 µM]
O=S(=O)(Nc1cccnc1)c1cccc2cccnc12	x	16.8%	-0.8%	-1.7%	-1.0%	x
OC[C@@H]1O[C@@H](n2cnc3c(NCCc4ccccc4)ncnc32)[C@@H](O)[C@H]1O	x	1.6%	x	x	-1.6%	-0.6%
COc1ccc2nc3c(nc2c1)C(=O)c1ccccc1-3	x	x	-9.9%	-5.2%	x	x
CN1CCN(c2ncc3nc(-c4ccc(Cl)cc4)c(=O)n(C4CC4)c3n2)CC1	97.8%	0.9%	x	u	-1.4%	-0.4%[9.22 µM]
CCCCCCCCCCCC(CC1OC(=O)C1CCCCCC)OC(=O)C(CC(C)C)NC=O (centres undefined)	10µM*	x	0.9%	0.7%	x	x
N#Cc1c(C(F)(F)F)cc(-c2ccco2)nc1SCc1ccccn1	21.4%	-3.7%	-15.9%	-18.9%	15.8µM*	u
COc1ccc(CNC(=O)C(C#N)c2nc3ccccc3nc2N2CCN(C)CC2)cc1 (centres undefined)	39.9%	6.2%	-6.9%	-8.2%	-1.4%	2.6%
O=C(CSc1cccc2cccnc12)N1CCCC1	8.4%	1.1%	-2.7%	-0.2%	-2.3%	0.631µM*
Cc1cccc(N2C(=O)c3cccc4c(N(C)CCO)ccc(c34)C2=O)c1	41.4%[7.66 µM]	-4.2%[9.17 µM]	x	u	20µM*	0.0%
COC(=O)c1ccccc1	x	x	-1.9%	1.6%	0.1%	x
C=CCN1CCc2c(cc(O)c(O)c2Br)[C@H](c2ccccc2)C1	11.6%	-8.9%	-1.2%	0.8%	0.6%	-1.1%
O=c1cc(O)cc(/C=C\c2ccc(O)c(O)c2)o1	-3.9%	6.7%	-4.1%	u	3.3%	0.0%
COc1cc(/C=C/C(=O)/C=C(O)/C=C/c2ccc(O)c(OC)c2)ccc1O	10µM*	x	u	-25.0%	x	x
CC(C)[C@@H]1O[C@H](/C=C\c2ccccc2)OCC1(C)C	x	-0.6%[9.17 µM]	-3.4%[11.5 µM]	0.4%[11.5 µM]	2.7%[9.22 µM]	-2.2%[9.22 µM]
